“And” between values parts separate entries of the source, which are not always exact repeats. Identical values can stand only once. Results filed as inconclusive are left out. More than one record can exist for a structure, and the calls need not agree. The source made the active and inactive calls. Rule for the calls, unless noted: active = hit-call score of the fitted dose curve at least 0.9, where 1 is the maximum; inconclusive = response in the unintended direction; inactive = score below 0.9.
Assays:
[1] = molecular target: rat Peripheral-type Benzodiazepine Receptor (PBR), Tspo (gene 24230) (UniProt P16257); assay: NVS_MP_rPBR: NovaScreen (NVS) Membrane Protein Assay for rat Peripheral-type Benzodiazepine Receptor (PBR) (AID 2283335)
Outline: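 Competitive displacement of specific radioligand from rat kidney membrane PBR, read by filtration and scintillation after 1 h. Compounds first tested at 25 uM in duplicate, then in concentration series; signal loss relative to DMSO.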

[2] = molecular target: Androgen Receptor/SRC-1 Co-activator, AR (gene 367) (UniProt P10275); assay: OT_AR_ARSRC1_0960: Odyssey Thera (OT) 16-hour HEK293T Protein-Complementation Assay for Androgen Receptor/SRC-1 Co-activator (AID 2283353);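 note: actives raise the signal above DMSO so potency reflects increased AR and SRC-1 complex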
Outline: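 Stable HEK293T line carries AR and SRC-1 each linked to a Venus fragment; chemicals are applied for 16 h, cells imaged at two wavelengths, and the 488 nm nucleus/cytoplasm ratio is taken as the signal, rising relative to DMSO.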

[3] = molecular target: Androgen Receptor/SRC-1 Co-activator, AR (gene 367) (UniProt P10275); assay: OT_AR_ARSRC1_0480: Odyssey Thera (OT) 8-hour HEK293T Protein-Complementation Assay for Androgen Receptor/SRC-1 Co-activator (AID 2283354);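 note: hits raise the complementation signal above DMSO so AC50 marks enhancers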
Outline: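 Split-Venus PCA, stable HEK293T, AR/SRC-1 fusions; 8 h exposure. Readout: 488nm N/C fluorescence ratio, ≥400 cells/image; fitted upward vs DMSO baseline.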

[4] = molecular target: human Androgen Receptor (AR), AR (gene 367) (UniProt P10275); assay: NVS_NR_hAR: NovaScreen (NVS) Nuclear Receptor Binding Assay for human Androgen Receptor (AR) (AID 2283332)
Outline: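 LnCAP cell-free extract; radioligand displacement read by scintillation counting after 20 h. Primary screen single concentration 25 uM in duplicate, actives then run as concentration series; loss-of-signal fitted relative to DMSO baseline.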

[5] = molecular target: rat Glutamate, MK-801 Agonist Site (GluNMDA_MK801), Grin1 (gene 24408) (UniProt P35439); assay: NVS_LGIC_rGluNMDA_MK801_Agonist: NovaScreen (NVS) Ligand-Gated Ion Channel Assay for rat Glutamate, MK-801 Agonist Site (GluNMDA_MK801) (AID 2283340)
Outline: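 Rat forebrain membrane preparation; MK-801-site radioligand binding read by filtration and scintillation after 1.5 h. Single-point 25 uM duplicate screen, followed by singleton concentration series to 50 uM max; DMSO baseline.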

[6] = system: NCBI gene 100848466; assay: NVS_NR_bPR: NovaScreen (NVS) Nuclear Receptor Binding Assay for bovine Progextron Receptor (PR) (AID 2283343);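 note: actives lower bound radioligand signal below DMSO meaning displacement of the label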
Outline: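 Scintillation counts of bound radioligand were read 18 hours after chemical addition to membranes extracted from bovine uterus. Displacement was scored as loss of signal relative to DMSO controls. Screening began at 25 uM in duplicate.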

[7] = molecular target: human Constitutive Androstane Receptor (CAR), NR1I3 (gene 9970) (UniProt Q14994); assay: NVS_NR_hCAR_Antagonist: NovaScreen (NVS) Nuclear Receptor Binding Assay for human Constitutive Androstane Receptor Antagonism (CAR) (AID 2283344)
Outline: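 Single 25 uM duplicate primary screen, with concentration-series follow-up on actives. Cell-free binding format run in antagonist mode, TR-FRET signal taken 1 h post-dose; activity is signal loss relative to DMSO.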

[8] = molecular target: bovine Estrogen Receptor (ER), ESR1 (gene 407238) (UniProt P49884); assay: NVS_NR_bER: NovaScreen (NVS) Nuclear Receptor Binding Assay for bovine Estrogen Receptor (ER) (AID 2283345);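 note: actives lower the bound radioligand count which means they displace the ER ligand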
Outline: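 Cell-free radioligand binding with receptor from bovine uterine membranes, read by scintillation counting 18 h after dosing. Loss of specific binding was scored against DMSO; primary screen at 25 uM in duplicate, actives then run as concentration series.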

[9] = molecular target: Estrogen receptor (Homo sapiens) (UniProt P03372); assay: OT_ER_ERaERa_1440: Odyssey Thera (OT) 24-hour HEK293T Protein-Complementation Assay for Estrogen Receptor-alpha/-alpha Homodimer (AID 2283349);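 note: hits raise fluorescence above DMSO for agonists and antagonists alike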
Outline: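 Cells (HEK293T) carrying the fragment-tagged ERα LBD (aa 310-547) pair are treated with chemical for 24 hours. Nuclear and/or cytoplasmic fluorescence is then quantified on a laser scanning cytometer. Activity is scored as signal gain against DMSO.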

[10] = molecular target: Bile acid receptor (Homo sapiens) (UniProt Q96RI1); assay: NVS_NR_hFXR_Antagonist: NovaScreen (NVS) Nuclear Receptor Binding Assay for human Farnesoid X Receptor Antagonism (FXR) (AID 2283350)
Outline: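 Antagonist-format time-resolved FRET binding assay with extracted human receptor protein, read 1 hour after compound addition. Compounds first screened at 25 uM in duplicate, then actives tested in concentration series, with loss of signal relative to DMSO.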

[11] = molecular target: Estrogen receptor (Homo sapiens) (UniProt P03372); assay: OT_ER_ERaERa_0480: Odyssey Thera (OT) 8-hour HEK293T Protein-Complementation Assay for Estrogen Receptor-alpha/-alpha Homodimer (AID 2283351);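 note: rise in fluorescence from reassembled reporter fragments on ERα LBD homodimer in nucleus or whole cell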
Outline: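 Cells were treated for 8 hours, then imaged on a laser scanning plate cytometer. Complementation of reporter fragments fused to the human ERα ligand-binding domain (residues 310-547) in HEK293T gave fluorescence, and gain of signal over vehicle was fitted.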

[12] = molecular target: chimpanzee Androgen Receptor (AR), AR (gene 747460) (UniProt O97775); assay: NVS_NR_cAR: NovaScreen (NVS) Nuclear Receptor Binding Assay for chimpanzee Androgen Receptor (AR) (AID 2283346);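 note: radioligand displacement from AR measured by scintillation counting in a cell-free assay; a loss of bound radioligand signal versus DMSO counts as binding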
Outline: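 Radioligand binding to chimpanzee AR expressed in Sf9/Sf21 cells, cell-free, measured 72 h after dosing by lysate-based scintillation counting. Loss of signal vs DMSO; initial duplicate screen at 25 uM, actives retested in concentration series.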

[13] = molecular target: Glutamate receptor ionotropic, kainate 1 (Rattus norvegicus) (UniProt P22756); assay: NVS_IC_rKAR: NovaScreen (NVS) Ion Channel Assay for rat Kainic Acid Receptors (KAR) (AID 2283334; active = hit-call score of the fitted dose curve at least 0.9, where 1 is the maximum; inactive = score below 0.9)
Outline: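 Rat forebrain membrane preparation incubated 1 h with radioligand and test chemical; bound signal read by filtration and scintillation. Single-concentration screen at 25 uM, then concentration series to 50 uM maximum.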

[14] = system: guinea pig Histamine Receptor (H2), gene 100729734; assay: NVS_GPCR_gH2: NovaScreen (NVS) G Protein-Coupled Receptor Assay for guinea pig Histamine Receptor (H2) (AID 2283342)
Outline: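 Guinea pig striatal membrane preparation with specific radioligand; bound counts measured by filtration and scintillation 1 h post-dosing, DMSO as baseline. Chemicals passing a 25 uM duplicate screen were titrated to a 50 uM maximum.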

[15] = molecular target: human Peripheral-type Benzodiazepine Receptor (PBR), TSPO (gene 706) (UniProt P30536); assay: NVS_MP_hPBR: NovaScreen (NVS) Membrane Protein Assay for human Peripheral-type Benzodiazepine Receptor (PBR) (AID 2283331);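 note: hits reduce radioligand binding relative to DMSO baseline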
Outline: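 Cell-free radioligand displacement, human colonic membranes, 1 h exposure. Filter radiodetection read-out. Single-concentration duplicates (25 uM), then concentration-response for actives; DMSO negative control.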

[16] = NVS_IC_rCaBTZCHL: NovaScreen (NVS) Ion Channel Assay for Calcium Channel, Type L, Benzothiazepine Site (CaBTZCHL) (AID 2283337)
Outline: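 Test chemicals were added to rat cortical membranes and incubated 1.5 h with a tritiated or iodinated radioligand for the benzothiazepine site. Bound ligand was separated by filtration and counted. Actives from the 25 uM duplicate screen were retested in concentration series.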

[17] = molecular target: bovine Gamma-Aminobutyric Acid Type A Receptor Agonist (GABAR Agonist), GABRA1 (gene 780973) (UniProt P08219); assay: NVS_LGIC_bGABAR_Agonist: NovaScreen (NVS) Ligand-Gated Ion Channel Assay for bovine Gamma-Aminobutyric Acid Type A Receptor Agonist (GABAR Agonist) (AID 2283338)
Outline: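 Radioligand binding to bovine cerebellar membranes in agonist format, read by filter-based scintillation counting after 1 h. Primary screen in duplicate at 25 uM, with actives followed in concentration series. Gain of signal versus DMSO.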

[18] = molecular target: Voltage-gated inwardly rectifying potassium channel KCNH2 (Homo sapiens) (UniProt Q12809); assay: NVS_IC_hKhERGCh: NovaScreen (NVS) Ion Channel Assay for human Potassium Channel ERG (KhERGCh) (AID 2283333)
Outline: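 Membranes from CHO cells expressing human ERG; displacement of radioligand measured by filtration and scintillation after 0.75 h. Single-concentration duplicate screen at 25 uM, then concentration-response for actives; DMSO baseline.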

[19] = molecular target: Small conductance calcium-activated potassium channel protein 1 (Rattus norvegicus) (UniProt P70606); assay: NVS_IC_rKCaCh: NovaScreen (NVS) Ion Channel Assay for rat Potassium Channel, Ca2+ Act., VI (KCaCh) (AID 2283336)
Outline: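 Filter-based scintillation counting of radioligand bound to rat forebrain membrane preparations, measured 1 h after compound addition. Primary screen used 25 uM in duplicate, with concentration-response follow-up; signal decrease relative to DMSO marks activity.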

Measured: AC50

Chain of Androgen Receptor/SRC-1 Co-activator, AR (gene 367) (P10275 whole entry, looked up, the tested form may be a part): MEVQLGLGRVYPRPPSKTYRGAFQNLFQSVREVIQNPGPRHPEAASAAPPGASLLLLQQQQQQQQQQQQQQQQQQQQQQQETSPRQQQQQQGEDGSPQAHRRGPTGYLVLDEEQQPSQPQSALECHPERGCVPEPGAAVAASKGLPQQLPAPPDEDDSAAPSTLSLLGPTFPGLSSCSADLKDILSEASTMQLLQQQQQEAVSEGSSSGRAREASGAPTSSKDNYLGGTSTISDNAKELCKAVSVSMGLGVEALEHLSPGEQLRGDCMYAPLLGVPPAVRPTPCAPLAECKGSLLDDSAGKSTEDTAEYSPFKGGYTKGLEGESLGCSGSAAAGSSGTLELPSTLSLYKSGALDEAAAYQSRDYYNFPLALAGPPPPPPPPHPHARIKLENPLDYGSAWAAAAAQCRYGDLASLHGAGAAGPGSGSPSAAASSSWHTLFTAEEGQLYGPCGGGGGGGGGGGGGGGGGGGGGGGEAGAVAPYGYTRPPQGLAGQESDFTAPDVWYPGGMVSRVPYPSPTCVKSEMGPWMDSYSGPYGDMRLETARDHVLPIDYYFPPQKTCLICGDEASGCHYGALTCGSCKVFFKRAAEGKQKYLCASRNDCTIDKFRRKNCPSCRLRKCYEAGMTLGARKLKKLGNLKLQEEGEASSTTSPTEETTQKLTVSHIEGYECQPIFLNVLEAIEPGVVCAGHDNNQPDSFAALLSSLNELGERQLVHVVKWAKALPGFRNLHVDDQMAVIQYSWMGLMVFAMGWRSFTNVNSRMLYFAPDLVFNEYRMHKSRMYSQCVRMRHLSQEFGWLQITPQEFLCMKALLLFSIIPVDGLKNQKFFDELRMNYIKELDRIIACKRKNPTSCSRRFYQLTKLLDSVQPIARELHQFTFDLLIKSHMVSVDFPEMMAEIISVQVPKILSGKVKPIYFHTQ
Chain of human Androgen Receptor (AR), AR (gene 367) (P10275 whole entry, looked up): as the sequence (P10275 whole entry, looked up, the tested form may be a part) above
Chain of Estrogen receptor (Homo sapiens) (P03372 whole entry, looked up, the tested form may be a part): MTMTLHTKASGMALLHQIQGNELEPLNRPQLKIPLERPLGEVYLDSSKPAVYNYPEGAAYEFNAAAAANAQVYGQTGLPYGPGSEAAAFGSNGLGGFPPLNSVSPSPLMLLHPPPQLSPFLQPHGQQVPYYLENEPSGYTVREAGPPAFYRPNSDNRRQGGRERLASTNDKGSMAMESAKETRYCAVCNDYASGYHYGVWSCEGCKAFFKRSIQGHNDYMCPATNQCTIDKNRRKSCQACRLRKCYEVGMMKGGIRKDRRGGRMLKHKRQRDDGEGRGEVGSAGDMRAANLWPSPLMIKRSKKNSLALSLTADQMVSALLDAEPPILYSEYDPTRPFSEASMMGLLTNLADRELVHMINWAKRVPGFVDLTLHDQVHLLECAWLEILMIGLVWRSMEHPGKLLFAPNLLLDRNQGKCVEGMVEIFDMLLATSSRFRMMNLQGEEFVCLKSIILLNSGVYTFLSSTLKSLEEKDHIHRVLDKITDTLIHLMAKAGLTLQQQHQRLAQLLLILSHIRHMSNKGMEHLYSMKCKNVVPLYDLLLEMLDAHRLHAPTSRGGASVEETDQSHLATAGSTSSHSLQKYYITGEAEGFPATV
Chain of human Constitutive Androstane Receptor (CAR), NR1I3 (gene 9970) (Q14994 whole entry, looked up): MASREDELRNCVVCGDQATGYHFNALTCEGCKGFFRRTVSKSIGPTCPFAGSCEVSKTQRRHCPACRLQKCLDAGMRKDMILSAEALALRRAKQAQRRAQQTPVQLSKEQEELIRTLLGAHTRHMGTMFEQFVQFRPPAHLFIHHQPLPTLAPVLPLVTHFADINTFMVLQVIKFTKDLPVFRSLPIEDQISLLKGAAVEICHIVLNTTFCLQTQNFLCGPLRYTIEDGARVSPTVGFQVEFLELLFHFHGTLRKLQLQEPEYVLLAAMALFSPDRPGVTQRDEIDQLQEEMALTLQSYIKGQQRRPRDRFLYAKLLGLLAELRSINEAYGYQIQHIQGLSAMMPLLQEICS
Chain of human Peripheral-type Benzodiazepine Receptor (PBR), TSPO (gene 706) (P30536 whole entry, looked up): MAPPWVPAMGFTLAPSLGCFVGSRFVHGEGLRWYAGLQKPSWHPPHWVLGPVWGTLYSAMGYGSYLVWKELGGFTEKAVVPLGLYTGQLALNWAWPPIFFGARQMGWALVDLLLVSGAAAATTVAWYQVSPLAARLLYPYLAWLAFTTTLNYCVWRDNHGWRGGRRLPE
Chain of rat Peripheral-type Benzodiazepine Receptor (PBR), Tspo (gene 24230) (P16257 whole entry, looked up): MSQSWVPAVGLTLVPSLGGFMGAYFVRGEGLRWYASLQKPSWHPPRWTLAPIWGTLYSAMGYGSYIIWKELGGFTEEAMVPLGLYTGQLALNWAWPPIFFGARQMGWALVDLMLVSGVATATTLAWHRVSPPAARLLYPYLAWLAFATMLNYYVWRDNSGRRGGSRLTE
Chain of bovine Estrogen Receptor (ER), ESR1 (gene 407238) (P49884 whole entry, looked up): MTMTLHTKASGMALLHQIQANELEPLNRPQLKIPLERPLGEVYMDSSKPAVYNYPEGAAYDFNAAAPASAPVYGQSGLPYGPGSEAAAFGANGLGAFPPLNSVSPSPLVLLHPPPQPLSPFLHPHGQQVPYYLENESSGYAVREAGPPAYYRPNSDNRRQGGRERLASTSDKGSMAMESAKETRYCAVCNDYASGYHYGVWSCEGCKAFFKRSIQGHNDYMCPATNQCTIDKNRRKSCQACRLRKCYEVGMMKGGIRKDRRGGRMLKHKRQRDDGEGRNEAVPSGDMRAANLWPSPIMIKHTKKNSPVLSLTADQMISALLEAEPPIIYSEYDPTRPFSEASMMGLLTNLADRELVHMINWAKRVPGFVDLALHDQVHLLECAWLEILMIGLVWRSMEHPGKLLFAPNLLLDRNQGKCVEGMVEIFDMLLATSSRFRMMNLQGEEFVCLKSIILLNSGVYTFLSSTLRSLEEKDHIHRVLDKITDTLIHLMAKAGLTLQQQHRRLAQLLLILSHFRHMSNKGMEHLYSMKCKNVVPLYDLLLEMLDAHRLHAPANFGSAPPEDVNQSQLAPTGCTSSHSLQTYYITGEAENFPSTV
Chain of chimpanzee Androgen Receptor (AR), AR (gene 747460) (O97775 whole entry, looked up): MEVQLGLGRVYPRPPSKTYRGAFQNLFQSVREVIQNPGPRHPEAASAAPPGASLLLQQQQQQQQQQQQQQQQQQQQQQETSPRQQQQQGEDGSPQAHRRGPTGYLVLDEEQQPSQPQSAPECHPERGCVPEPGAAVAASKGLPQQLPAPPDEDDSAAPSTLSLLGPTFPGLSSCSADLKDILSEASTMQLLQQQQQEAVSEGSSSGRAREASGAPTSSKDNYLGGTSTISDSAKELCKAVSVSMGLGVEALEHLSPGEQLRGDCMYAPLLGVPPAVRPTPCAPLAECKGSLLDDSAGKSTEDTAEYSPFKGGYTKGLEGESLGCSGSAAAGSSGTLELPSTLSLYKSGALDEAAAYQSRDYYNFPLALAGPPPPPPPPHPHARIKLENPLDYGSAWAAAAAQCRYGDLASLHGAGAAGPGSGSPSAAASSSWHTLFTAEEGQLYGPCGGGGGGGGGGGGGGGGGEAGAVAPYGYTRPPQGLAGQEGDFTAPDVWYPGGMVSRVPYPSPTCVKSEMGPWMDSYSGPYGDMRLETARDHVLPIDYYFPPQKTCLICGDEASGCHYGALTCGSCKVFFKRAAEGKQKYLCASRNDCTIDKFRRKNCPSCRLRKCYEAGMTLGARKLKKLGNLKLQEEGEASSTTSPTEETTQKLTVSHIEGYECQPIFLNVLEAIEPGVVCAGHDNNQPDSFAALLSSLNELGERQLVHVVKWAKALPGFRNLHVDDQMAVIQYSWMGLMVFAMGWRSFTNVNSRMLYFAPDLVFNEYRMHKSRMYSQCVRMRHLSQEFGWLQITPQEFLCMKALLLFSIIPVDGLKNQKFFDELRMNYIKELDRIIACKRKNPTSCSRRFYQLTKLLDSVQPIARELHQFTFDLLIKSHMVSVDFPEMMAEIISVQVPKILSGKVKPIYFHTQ
Chain of Bile acid receptor (Homo sapiens) (Q96RI1 whole entry, looked up): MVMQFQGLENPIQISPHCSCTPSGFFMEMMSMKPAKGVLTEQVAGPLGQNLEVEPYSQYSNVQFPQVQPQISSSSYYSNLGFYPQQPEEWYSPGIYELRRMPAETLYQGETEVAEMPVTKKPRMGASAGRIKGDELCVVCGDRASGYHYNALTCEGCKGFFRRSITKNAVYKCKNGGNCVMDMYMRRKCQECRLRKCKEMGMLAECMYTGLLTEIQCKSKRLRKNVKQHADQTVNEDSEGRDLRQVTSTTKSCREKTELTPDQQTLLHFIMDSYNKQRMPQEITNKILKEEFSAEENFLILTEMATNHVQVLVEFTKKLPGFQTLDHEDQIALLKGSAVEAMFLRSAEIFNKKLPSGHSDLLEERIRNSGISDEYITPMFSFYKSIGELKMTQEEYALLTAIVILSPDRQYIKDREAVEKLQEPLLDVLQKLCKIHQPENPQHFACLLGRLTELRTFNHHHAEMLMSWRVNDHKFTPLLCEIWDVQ
Chain of bovine Gamma-Aminobutyric Acid Type A Receptor Agonist (GABAR Agonist), GABRA1 (gene 780973) (P08219 whole entry, looked up): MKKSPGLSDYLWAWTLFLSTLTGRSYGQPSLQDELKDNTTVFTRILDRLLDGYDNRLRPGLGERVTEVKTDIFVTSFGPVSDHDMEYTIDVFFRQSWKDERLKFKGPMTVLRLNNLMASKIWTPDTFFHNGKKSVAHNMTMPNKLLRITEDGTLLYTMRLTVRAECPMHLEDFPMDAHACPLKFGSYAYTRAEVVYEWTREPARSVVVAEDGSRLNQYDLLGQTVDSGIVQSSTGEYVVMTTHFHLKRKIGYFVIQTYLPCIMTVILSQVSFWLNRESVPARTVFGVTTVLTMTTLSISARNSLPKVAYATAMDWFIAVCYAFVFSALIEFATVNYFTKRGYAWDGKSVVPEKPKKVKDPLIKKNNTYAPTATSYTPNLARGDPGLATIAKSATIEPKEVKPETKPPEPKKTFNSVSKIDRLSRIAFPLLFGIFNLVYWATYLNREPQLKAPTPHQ

O=c1c(-c2ccc(O)cc2)coc2cc(O)ccc12
active: [1] 14 µM
inactive: [2] | [3]

CCCCCCCCCCCCc1ccccc1S(=O)(=O)O
active: [4] 8.85 µM | [1] 6.37 µM | [6] 17.1 µM | [7] 10.9 µM | [8] 39.1 µM | [10] 12.2 µM
inactive: [5] | [9] | [11] | [2] | [3]

ClC1=C(Cl)C(Cl)(Cl)C(Cl)=C1Cl
inactive: [5] | [8] | [9] | [11]

C#C[C@]1(O)CC[C@H]2[C@@H]3CCC4=CC(=O)CC[C@@H]4[C@H]3CC[C@@]21C
inactive: [8] | [9] | [11]
active: [6] 0.0183 µM | [12] 5.99 nM and 4.99 nM

CC[C@H](C)[C@@H](C(=O)O)n1sc2ccccc2c1=O
inactive: [13] | [9] | [11]

CC#C[C@]1(O)CC[C@H]2[C@@H]3CCC4=CC(=O)CCC4=C3[C@@H](c3ccc(N(C)C)cc3)C[C@@]21C
inactive: [14] | [8] | [9] | [10] | [11]
active: [6] 0.00874 µM | [8] 10 µM and 16.2 µM and 8.77 µM | [12] 16.7 nM and 46.7 nM

CCC(=C(c1ccc(O)cc1)c1ccc(OCCN(C)C)cc1)c1ccccc1
active: [4] 8.62 nM and 653 nM | [1] 4.37 µM and 3.09 µM | [16] 0.589 µM | [14] 1.33 µM | [7] 18.2 µM | [12] 6.21 µM and 12.9 µM | [2] 19.8 µM and 20.2 µM and 19.2 µM | [3] 46.8 µM and 46.2 µM and 46.6 µM
inactive: [15] | [1] | [10] | [2] | [3]

Cc1oc(-c2ccccc2)nc1CCOc1ccc(C[C@H](Nc2ccccc2C(=O)c2ccccc2)C(=O)O)cc1
inactive: [8] | [12] | [9] | [11] | [3]
active: [15] 6.36 µM | [4] 1.92 µM | [1] 4.35 µM | [2] 45.4 µM

COCC(C)OCC(C)O (centres undefined)
inactive: [7] | [9] | [2] | [3]

O=C1OC2(c3ccccc31)c1cc(Br)c(O)c(Br)c1Oc1c2cc(Br)c(O)c1Br
active: [12] 38.1 µM | [9] 62.2 µM | [11] 88.3 µM
inactive: [8]

OCCC(F)(F)C(F)(F)C(F)(F)C(F)(F)C(F)(F)C(F)(F)C(F)(F)C(F)(F)F
inactive: [13] | [17] | [8] | [9] | [11] | [2] | [3]

CC(=O)NC1(c2cccc(F)c2)CCN(CC[C@@]2(c3ccc(Cl)c(Cl)c3)CN(c3ccccc3)C(=O)CO2)CC1
inactive: [19] | [9] | [11]
active: [18] 14 µM | [16] 0.835 µM | [14] 8.91 µM

COc1ccc([N+](=O)[O-])cc1N
inactive: [18] | [9] | [11]

Oc1cc2ccccc2c2ccccc12
active: [4] 19.2 µM | [6] 18 µM | [12] 10.1 µM | [2] 7.07 µM | [3] 8.63 µM
inactive: [8] | [9] | [11]

CCCOC(=O)c1ccc(O)cc1
inactive: [15] | [8] | [12]
active: [9] 31.2 µM | [11] 38.4 µM

O=C(O)c1ccccc1C(c1ccc(O)cc1)c1ccc(O)cc1
active: [7] 0.427 µM
inactive: [12] | [9] | [11] | [2] | [3]

CCN(CC)CCNc1ccc(CNC=O)c2sc3ccc(OC)cc3c(=O)c12
inactive: [8] | [12] | [9] | [11]
active: [15] 8.04 µM | [1] 6.96 µM | [16] 19.2 µM | [14] 11.3 µM

O=C(O)Cc1cc(I)c(Oc2cc(I)c(O)c(I)c2)c(I)c1
inactive: [15] | [8] | [9] | [11]

CN(C)C=O
inactive: [19] | [9] | [11]

O=C(OCCOCCOC(=O)c1ccccc1)c1ccccc1
inactive: [1] | [17] | [7] | [9] | [10] | [11]

OC1CCC(C2CCCCC2)CC1 (centres undefined)
active: [12] 22.4 µM | [11] 81.9 µM
inactive: [8] | [12] | [9] | [11]

CCc1ccc(CCOc2ccc(CC3SC(=O)NC3=O)cc2)nc1 (centres undefined)
active: [15] 12.1 µM | [9] 75.1 µM | [11] 76.7 µM

Source: PubChem BioAssay (EPA / NIEHS)
